# Giardia kill: Small Molecules that selectively kill Giardia lamblia: qHTS. activity change, % at 7.66 µM, hits read low. Giardia lamblia trophozoite viability. 340,000 compounds, 0.15% hits; in the data active means activity change below about -80%; inconclusive means between about -30% and that limit;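 further: parasites exposed to compound for two days anaerobically before the ATP read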
#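 Trophozoite viability was measured as ATP-dependent luminescence, read 15-30 min after reagent addition. Before that, parasites at 100 cells/well were exposed to compounds for 48 h, anaerobically, at 37 deg C.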
# IL-1B inflam inh: qHTS for Inhibitors of Inflammasome Signaling: IL-1-beta AlphaLISA Primary Screen; THP-1 LPS/ATP IL-1B secretion, AlphaLISA, 16 h; stronger effect = lower value; activity change, % at 57.5 µM; 360,000 compounds, 4.7% hits; in the data active means activity change below about -50%; inconclusive means mostly about -30% to -49%
#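 Secreted IL-1B measured by AlphaLISA bead assay after 16 h compound exposure of THP-1 cells; compounds (final up to 57.5 uM) added 1 h before LPS (250 ng/mL) and ATP (1.25 mM) stimulation; lower signal means less secretion.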
# ELG1 repair inh: qHTS screen for small molecules that inhibit ELG1-dependent DNA repair in human embryonic kidney (HEK293T) cells expressing luciferase-tagged ELG1. HEK293T ELG1-luciferase reporter, luminescence, 16 h; DNA damage induced by 5-fluorouridine. Potency, µM (doses to about 46.1 µM), for the others: at the top dose activity change, negative = inhibition, actives largely listed as inhibitors. 330,000 compounds, 2.3% hits; further: potency means the concentration at half of the fitted maximal effect; nearly all actives have a fitted effect of over 55% in size
#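 HEK293T cells expressing luciferase-tagged ELG1 (2,000/well) received 5-Fluorouridine plus compound or DMSO for 16 hr at 37 °C. Luciferase was read by ONE-Glo luminescence after 30 min at room temperature.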
# TDP1 cell noCPT: qHTS for Inhibitors of human tyrosyl-DNA phosphodiesterase 1 (TDP1): qHTS in cells in absence of CPT | AID 686978, 2013 | Potency, µM (top dose mostly 46.2 µM), for the others: at the top dose activity change, negative = growth inhibition, hits mostly inhibitors | 420,000 compounds, 15% hits | DT40 Tdp1-/- hTDP1 cells, no CPT, ATP luminescence, 48 h; further: potency means the concentration at half of the fitted maximal effect; nearly all actives have a fitted effect of over 55% in size
#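 Cells were dispensed at 400 per well, compounds added by pin tool, plates incubated ≥48 hr at 37 °C, then CellTiter-Glo added for 30 min at room temperature before luminescence reading. Line: DT40 Tdp1-/- complemented with hTDP1; camptothecin omitted.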
# TDP1 inh: qHTS Assay for Inhibitors of Tyrosyl-DNA Phosphodiesterase (TDP1); recombinant TDP1, AlphaScreen DNA substrate cleavage; Potency, µM (series often up to 130 µM), inactives show top-dose activity change, negative = inhibition, actives largely listed as inhibitors; 350,000 compounds, 0.28% hits; further: potency means the concentration at half of the fitted maximal effect; nearly all actives have a fitted effect of over 40% in size
# Target sequence (Q9NUW8 whole entry, looked up): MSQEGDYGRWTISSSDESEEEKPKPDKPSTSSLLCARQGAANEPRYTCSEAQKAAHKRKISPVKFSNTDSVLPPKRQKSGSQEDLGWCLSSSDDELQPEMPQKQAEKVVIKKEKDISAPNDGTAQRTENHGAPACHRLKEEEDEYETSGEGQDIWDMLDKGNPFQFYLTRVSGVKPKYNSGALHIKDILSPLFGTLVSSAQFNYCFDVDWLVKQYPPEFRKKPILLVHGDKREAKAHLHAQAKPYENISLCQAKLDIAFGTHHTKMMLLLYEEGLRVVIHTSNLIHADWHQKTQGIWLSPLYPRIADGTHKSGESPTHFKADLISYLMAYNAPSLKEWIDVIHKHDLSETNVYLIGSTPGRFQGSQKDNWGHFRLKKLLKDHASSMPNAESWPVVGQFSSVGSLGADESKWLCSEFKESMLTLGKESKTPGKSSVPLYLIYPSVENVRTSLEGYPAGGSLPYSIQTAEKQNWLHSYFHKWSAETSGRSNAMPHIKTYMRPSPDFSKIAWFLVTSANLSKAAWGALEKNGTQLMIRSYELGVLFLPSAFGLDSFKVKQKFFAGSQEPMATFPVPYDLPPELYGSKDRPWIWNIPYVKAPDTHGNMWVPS
#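 Compounds were preincubated with Tdp1 (1 nM final) for 15 min at room temperature before substrate (15 nM final) started a 5 min reaction; beads (10 ug/ml final) were then added for 10 min before AlphaScreen detection.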
# TDP1 cell CPT: qHTS for Inhibitors of human tyrosyl-DNA phosphodiesterase 1 (TDP1): qHTS in cells in presence of CPT; chicken DT40 Tdp1-/-;hTDP1 cells + 20 nM CPT, ATP luminescence, 48 h; Potency, µM (top dose mostly 46.2 µM), inactives show at the highest dose activity change, negative = growth inhibition, actives largely listed as inhibitors; AID 686979, 2013; 420,000 compounds, 12% hits; further: potency means the concentration at half of the fitted maximal effect; nearly all actives have a fitted effect of over 55% in size
#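 Chicken DT40 Tdp1-/- cells complemented with human TDP1, 400 cells/well, exposed to compounds plus 20 nM camptothecin for at least 48 h at 37 C; viability read as ATP content by CellTiter-Glo luminescence.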
# Active calls of the source: *; i = inactive; ? = inconclusive; / = not tested or not shown; [ ] = dose if it differs, or a comment. Rows were chosen to be rich in hits. Some 19% of all compounds tested hit in one or more screens of this group. Unless noted, the call rests on the fitted dose curve; in most records, active means well fitted curve in the direction sought with a large enough effect; inconclusive means small, poorly fitted or top-dose-only effect, or another doubt; inactive means no such curve, though single readings can be large; an effect the other way counts as inactive or inconclusive. On the % scale 0 is the no-effect control and ±100 the full control effect.
SMILES,Giardia kill,IL-1B inflam inh,ELG1 repair inh,TDP1 cell noCPT,TDP1 inh,TDP1 cell CPT
Brc1ccc(CNc2ccc3ncccc3c2)cc1,-1,-13,?,12µM*,/,21µM*
Cc1ccc(-c2ccc(C(=O)Nc3ccccc3)o2)c2ccccc12,-15,-10,0%,?,4%,?
COc1ccc(C(=O)NCCN2Cc3ccccc3OC(c3ccsc3)C2)c(OC)n1 (centres undefined),/,/,/,-16%,/,-13%[9.04 µM]
CCC1NC(=O)c2cc3ccccc3cc2-n2c1nc1ccc(OC)cc1c2=O (centres undefined),/,-29,/,?,/,?
Cc1ccc(N2C(=O)CC(Sc3ncccc3C(=O)O)C2=O)cc1 (centres undefined),8,3,9%,5%,3%,-5%
COc1cccc(/C=N/NC(=O)c2oc3nc(-c4ccccc4)cc(-c4ccco4)c3c2N)c1,6,-58*,16µM*,13µM*,/,-28%
C/C(=N\Nc1nccnc1Cl)c1ccc(Cl)c(Cl)c1,-1,4,0%,-2%,/,-5%
CCOC(=O)C1=C(OCc2ccc(Cl)cc2)C2C=C(C)C=CC2N=C1 (centres undefined),-13,5,16µM*,-21%,-3%,-12%
Cc1ccc(-c2nnc3c4ccccc4c(C)nn23)cc1S(=O)(=O)N1CCN(C)CC1,-5,21,/,-28%,/,?
COc1ccc(-c2noc(N3CCN(c4ccc(Cl)cc4)CC3)n2)cc1OC,/,/,/,7%,2%,-10%
Cc1ccc(Cn2cc(CCC(=O)NCC(C)c3ccccc3)c3ccccc32)cc1 (centres undefined),/,/,/,16µM*,0%,?
CCCC(=O)Oc1ccc(-c2nccc(C(OC)OC)n2)cc1,12,8,?,-20%,-1%,5%
O=C(Nc1nccs1)c1ccc(-c2ccccc2Cl)o1,-26,-89*,?,?,-3%,?
COc1ccc(C(O)c2nc(-c3ccc(F)cc3OC)cs2)cc1 (centres undefined),/,-16,/,?,/,26µM*
Cc1ccccc1N/N=C1\CCCNC1=O,4,-54*,?,-8%,9%,-21%
CCCCOC(=O)c1ccc(NC(=S)NC(=O)c2c(Br)c(C)nn2C)cc1,-15,16,-18%,21µM*,8%,?
COc1ccc(CNC(=O)CCSCc2cccc(Cl)c2)cc1,-4,-4,?,-13%,3%,4%
CCOC(=O)CSc1cccc2cccnc12,-3,-3,?,5.8µM*,5%,5.8µM*
CCn1nc(C)c(CCN(C)C(=O)Nc2cc(Cl)ccc2C)c1C,/,/,/,?,4%,-3%
CC1CCCCC1NC(=O)c1c(O)nc2ccccn2c1=O (centres undefined),-8,81,?,21µM*,6%,?
COC(=O)CN(c1ccccc1)S(=O)(=O)c1cc(Br)ccc1OC,-9,17,5%,0%,3%,-3%
COC(=O)c1cc2oc3ccccc3c2n1Cc1nc(-c2ccc(OC)cc2)oc1C,/,/,/,-11%,-5%,?
CCc1nnc(NC(=O)c2ccc(Cl)c(S(=O)(=O)N3CCc4ccccc43)c2)s1,6,7,23µM*,-24%,3%,-11%
Cc1cccc2cc(CN(Cc3nnnn3C3CCCCC3)C3CCCC3)c3nnnn3c12,-1,?,?,?,4%[56.1 µM],21µM*
COc1cc(OC)cc(C(=O)Nc2ccn(C)n2)c1,-9,-10,9%,-4%,0%,-5%
SMILES,Giardia kill,IL-1B inflam inh,ELG1 repair inh,TDP1 cell noCPT,TDP1 inh,TDP1 cell CPT
COc1ccc(CC(=O)Nc2ccc3nc(Nc4cccc(Cl)c4)cc(C)c3c2)cc1,/,/,/,5.8µM*,2%,6.5µM*
CC1CC(=O)N(CC(=O)NCc2ccc(F)cc2)c2ccccc2S1(=O)=O (centres undefined),21,4,0%,0%,2%,11%
CN(Cc1ccc(F)cc1)C(=O)c1cccc(S(=O)(=O)N2CCN(Cc3ccccc3)CC2)c1,-3,-61*,-7%,13µM*,4%,21µM*
C=CCNC(=S)/N=c1/ccccn1CCC,9,33,-3%,23µM*,4%,?
Brc1ccc[n+](CCC2CCCCC2)c1,/,/,/,10µM*,/,?
CC(C)CNC(=O)C(=O)NCC1OCCCN1S(=O)(=O)c1cccs1 (centres undefined),-8,31,8%,4%,2%,-1%
COc1ccc(CNC(=O)CCSCc2ccccc2C)cc1,-4,41,7%,6%,1%,7%
Cc1ccc(OCCNc2cc(N3CCN(CCO)CC3)ccc2[N+](=O)[O-])cc1C,14,?,?,29µM*,2%,?
Cc1nnc(N2CCC(C(=O)NC3CCCCC3)CC2)c2nn(-c3ccccc3)c(C)c12,/,/,/,3%,3%,-7%
CC(=O)c1cccc(NC(=O)CN(Cc2ccccc2)S(C)(=O)=O)c1,9,-3,?,-20%,4%,-9%
CCN(CC)c1ccc(/C=C/C(=O)c2cccnc2)cc1,-8,6,23µM*,21µM*,5%,?

# Source: PubChem (National Center for Advancing Translational Sciences (NCATS))
